Only some compounds are listed: those with a hit (about 9.3% of all), similar ones and a draw of the others.
FMDV antiviral = blocks foot and mouth disease virus | Potency, µM (series often up to 57.9 µM), for the others: at the highest dose activity change, negative = inhibition, actives largely listed as inhibitors | hit rate 1.2% among 410,000 | FMDV antiviral cell-based qHTS | AID 1159524; calls by dose curve; tested in HEK293T cells; further: read-out not given here; potency means the concentration at half of the fitted maximal effect; nearly all actives have a fitted effect of over 45% in size
HCV inhibitor = inhibitors of hepatitis C virus infection. Huh7.5.1 HCVcc-Cre infection, luciferase reporter, 44 h. Potency, µM (top dose mostly 41.8 µM), without a hit: at the highest dose activity change, negative = inhibition, usual class: inhibitors. hit rate 3.4% among 340,000; further: potency means the concentration at half of the fitted maximal effect
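A cell-based infection assay in which seeded cells (1,000 per well) receive test compound after 4 h, are inoculated with HCVcc-Cre at approximately 0.5 moi, and are incubated 44 h before luminescence detection.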
HCMV antiviral = blocks human cytomegalovirus replication. HFF cells, HCMV-luciferase reporter, 72 h; active compounds read low. activity change, negative = inhibition, % at 57.5 µM. hit rate 4.5% among 410,000. AID 1259415; in the data active means activity change below about -60%; inconclusive means no clear call, values can overlap the other calls; inactive means above about -39%
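Inhibition of viral replication was scored as loss of reporter luminescence in HFFs infected with HCMV-luciferase (MOI 1 PFU/cell) for 72 h; compounds tested at 2 doses, normalized to buffer and Salinomycin controls.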
VACV Venus inh = vaccinia inhibition (Venus reporter); Vaccinia virus Venus reporter expression, fluorescence; Potency, µM (top dose mostly 36.5 µM), without a hit: at the top dose activity change, negative = inhibition, usual class: inhibitors; hit rate 0.46% among 330,000; calls by dose curve; tested in A549 cells; further: potency means the concentration at half of the fitted maximal effect; nearly all actives have a fitted effect of over 30% in size
Vaccinia mCherry = inhibitors of vaccinia virus infection (mCherry reporter signal) | Potency, µM (top dose mostly 36.5 µM), for inactives: top-dose activity change, negative = inhibition, hits mostly inhibitors | Vaccinia virus mCherry reporter infection, fluorescence | hit rate 0.63% among 310,000; calls by dose curve; tested in A549 cells; further: potency means the concentration at half of the fitted maximal effect; nearly all actives have a fitted effect of over 35% in size
Sm TGR block = inhibitors of Schistosoma mansoni thioredoxin glutathione reductase; Q962Y6; purified TGR, DTNB reduction, TNB absorbance 405 nm; Potency, µM (top dose mostly 114 µM), inactives show top-dose activity change, negative = inhibition, hits mostly inhibitors; hit rate 3% among 360,000; further: potency means the concentration at half of the fitted maximal effect; nearly all actives have a fitted effect of over 60% in size
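First, TGR (20 nM dispensed) and NADPH were mixed with compound. Second, a 15 min room-temperature incubation followed. Third, further NADPH and then DTNB were added to start the reaction. Finally, TNB absorbance was monitored kinetically.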
* hit, by the source's call; i = inactive; ? = inconclusive; . = no result shown; [ ] = remark or other dose. Unless noted, the call rests on the fitted dose curve; in most records, active means well fitted curve in the direction sought with a large enough effect; inconclusive means small, poorly fitted or top-dose-only effect, or another doubt; inactive means no such curve, though single readings can be large; an effect the other way counts as inactive or inconclusive. On the % scale 0 is the no-effect control and ±100 the full control effect.

SMILES | FMDV antiviral | HCV inhibitor | HCMV antiviral | VACV Venus inh | Vaccinia mCherry | Sm TGR block
OC1CCN(c2cc(-c3ccccc3)nc3cc(-c4ccc(F)cc4)nn23)CC1 | -24% | -30% | -30 | -13% | -20% | .
O=C(O)c1ccc(S(=O)(=O)c2ccc3c(c2)C(=O)N(NC(=O)c2cccnc2)C3=O)cc1 | 1% | 6% | 0 | . | . | 9%
O=C(Nc1ccc2c(c1)oc1ccccc12)c1ccc(Br)o1 | 26% | 18µM* | 10 | ? | . | -24%[11.4 µM]
CCOC(=O)C1=C(C)N=c2s/c(=C\c3ccc(OCC(=O)O)cc3)c(=O)n2C1c1ccc(Cl)cc1 (stereo unspecified) | ? | ? | -23 | 0% | i | -52%
Cc1cccc(C(=O)NC(=S)NCc2ccccc2)c1 | 30% | -10% | ? | -12% | i | .
O=c1cc(-c2ccc(O)cc2)oc2c1ccc1ccccc12 | -19% | -26% | -13 | . | . | -4%
Nc1sc2c(c1C(=O)c1ccccc1)CCCC2 | -10% | -25% | -15 | -6% | -18% | ?
O=C(NCc1ccccc1)C1=C[C@@H](c2ccc(C(F)(F)F)cc2)C[C@@H](OCCCCO)O1 | -1% | 8% | -19 | -9% | 0% | .
COc1cccc(C(C(=O)NCC2CCCO2)N(CC2CCCO2)C(=O)CN2C(=O)c3ccccc3S2(=O)=O)c1 (stereo unspecified) | 25% | 7% | -23 | -3% | -18% | 5%
COc1ccc(OC)c(NC(=O)Cn2c(CCC(=O)O)ccc2-c2cccs2)c1 | -25% | 7% | 19 | -6% | . | ?
CC(C)n1c(NCCO)nc2ccccc21 | -6% | 4% | 5 | 4% | 4% | 8%
COC(=O)c1cc2c(cc1[N+](=O)[O-])OCO2 | 0% | 11% | 17 | . | . | 5%
CC(=O)CCc1ccc(OCC(=O)Nc2cccc(S(=O)(=O)N(C)c3ccccc3)c2)cc1 | -22% | -26% | -8 | -16% | -15% | -1%
Cc1ccc(C(=O)Nc2c(C(=O)Nc3ccc(C)c(C)c3)sc3nc(C)cc(C)c23)cc1 | 56% | . | -107* | ? | ? | -5%
Cc1ccc(-c2nc3ccccc3n3c(C)nnc23)cc1 | . | . | . | . | . | -1%
O=C(NCc1cccnc1)C1CCN(C(=O)c2ccc(Cl)cc2Cl)CC1 | -20% | 5% | 6 | -7% | -19% | -7%
COCCNC(=O)N1[C@H]2CC[C@@H]1C(C(=O)OC)=C(c1ccc(-c3ccccc3)c(F)c1)C2 | -13% | 3.2µM* | -40 | ? | ? | -4%
COC(=O)C1CCN(C(=O)COC(=O)c2ccc(N3CCCC3=O)cc2)CC1 | 1% | -22% | 0 | . | . | .
CC(C)Oc1ccc(CNC(=O)Nc2ccc3c(c2)N(C)C(=O)c2ccccc2S3)cc1 | ? | . | -76* | ? | ? | 1%
COc1ccc(-c2c(C)n([O-])c3c([n+]2=O)CCCC3)c(OC)c1 | 7% | 4% | 28 | -1% | 2% | 8%
COc1cccc(C(=O)Nc2cccc(C(=O)N3CCOCC3)c2)c1 | 19% | 5% | -66* | . | . | -1%
O=C(CSc1n[nH]c(-c2ccccc2Cl)n1)N1CCN(c2ccccc2)CC1 | 35µM* | . | 37 | -3% | -7% | 1%
N#CN(CC(N)=O)c1nc(N2CCCCC2)nc(N2CCCCC2)n1 | 0% | 10µM* | -3 | -6% | . | 2%
O=C(C[n+]1ccc(/C=C/c2ccccc2)cc1)c1ccc2c(c1)OCCO2 | -23% | ? | -83* | -25% | -15% | -13%
CCN(CC)S(=O)(=O)c1ccc(NC(=O)c2ccc(Sc3nncn3C)c([N+](=O)[O-])c2)cc1 | -28% | -13% | -81* | ? | ? | 2%
SMILES | FMDV antiviral | HCV inhibitor | HCMV antiviral | VACV Venus inh | Vaccinia mCherry | Sm TGR block
COc1ccc(NC(=O)c2ccc(-c3ccccc3)cc2)cc1S(=O)(=O)N1CCOCC1 | 3.5µM* | ? | -68* | -29% | ? | 10%
C/C(=N\Nc1ccc([N+](=O)[O-])cc1)c1ccc(N)cc1 | 29% | -20% | 93 | -1% | -23% | -36%
CC(C)OC(=O)CSc1nc(N)c(C#N)c(-c2ccco2)c1C#N | ? | 8% | 10 | -6% | -23% | 40µM*
Brc1ccc(C2Nc3cccc4cccc(c34)N2)s1 | 0% | -7% | -40 | -16% | -1% | 20µM*
CCCOCc1cc(CN2CCN(c3ccccc3OC)CC2)c(O)c2ncccc12 | -26% | . | -100* | ? | ? | 40µM*
COCCCN(C(C)=O)c1nc(-c2ccccc2)cs1 | 9% | 13µM* | 68 | . | . | 4%
Cc1cnc2c(c1SCC(=O)N(C)c1ccccc1)c(=O)n(C)c(=O)n2C | -12% | . | 17 | 0% | -13% | 0%
Cc1noc(C)c1C(=O)Nc1nc(-c2ccc([N+](=O)[O-])cc2)cs1 | ? | ? | -62* | -10% | i | 1%
Cc1ccc(CNC(=O)CN2C(=O)COc3ccc(S(=O)(=O)N4CCCCC4)cc32)o1 | -4% | -5% | ? | -30% | i | 25µM*
O=C(Nc1ccc(Oc2ccccc2)cc1)c1csc([C@@H]2O[C@H](CO)[C@@H](O)[C@H]2O)n1 | 16µM* | . | -93* | -18% | i | .
COc1ccc(CCN2C(=O)c3[nH]nc(-c4ccccc4O)c3C2c2cccc(OC)c2)cc1 (stereo unspecified) | -12% | . | -71* | ? | ? | 2%
Cc1cc2nc(-c3ccc(SCC(=O)N4CCc5ccccc54)nc3)[nH]c2cc1C | . | 5µM* | -22 | -5% | i | 0%
CC(C)NS(=O)(=O)c1ccc(CCC(=O)O)cc1 | -24% | ? | -15 | -19% | -11% | -6%
O=C1COc2ccc(C(=O)COC(=O)/C=C/c3ccco3)cc2N1 | -27% | -8% | . | . | . | 13µM*
Cc1ccc(S(=O)(=O)Nc2cc3c(cc2N2CCOCC2)n(C)c(=O)c(=O)n3C)cc1 | -6% | -4% | 40 | 16%[7.34 µM] | -6%[7.34 µM] | -5%
CC(C)CC(=O)Nc1nnc(SCC(=O)NC2CCCC2)s1 | -11% | . | 4 | -7% | i | .
C/C(=N\N1CCCCC1)c1ccccc1O | 27% | 5% | -4 | -5% | i | 9%
CC(C)CCNC(=O)CSc1nc2ccsc2c(=O)n1Cc1ccccc1Cl | 10% | . | ? | -11% | -8% | 1%
CCCCc1cc(=O)oc2cc(O)ccc12 | -11% | -30% | -104* | -10% | -4% | .
O=C(/C=C/c1ccco1)Nc1ccccn1 | 7% | ? | 100 | -20% | -30% | 1%
COc1ccc(/C(O)=C2/C(=O)C(=O)N(CCN3CCOCC3)C2c2ccccn2)cc1 (stereo unspecified) | 43% | 6% | 6 | -4% | i | 22µM*
CCOc1ccc(/C=C/C(=O)c2cc(Br)ccc(=O)c2O)cc1 | ? | ? | 2 | -21% | -28% | 28µM*
O=c1c(S(=O)(=O)c2ccccc2)cn(Cc2ccccc2)c2cc(N3CCCC3)c(F)cc12 | 1% | . | 4 | 2% | 0% | 22%
CCOC(=O)N1CCN(c2nc3c(C)cccn3c(=O)c2C=O)CC1 | -4% | -19% | -23 | -2% | 2% | 40µM*
CC(=O)N1CCN(C(=O)c2cc(C)oc2C)CC1 | -8% | 16% | -2 | . | . | .
